Assay results reported in PubChem BioAssay (NCI).
About 83,000 compounds went through this panel and 20% of them were active in at least one assay; those are over-represented in the sample as a whole.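 For each line, cells grew in 96-well plates with the test compound present at a single concentration for 48 hours.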 A number with no mark means an inactive call. The source made the active and inactive calls. Rule for the calls: active = growth percent below 10; inactive = the rest.

Assays:
Test in all cases: NCI-60 one-dose screen, 48 h (100 = growth as untreated, 0 = no growth, -100 = all killed)
HCT-15 colon = details: 10 µM unless noted
HT29 colon = details: 10 µM unless noted
SNB-19 CNS = details: 10 µM unless noted
U251 CNS = details: 10 µM unless noted
PC-3 prostate = details: 10 µM unless noted
SK-MEL-5 melanoma = details: 10 µM unless noted
UACC-62 melanoma = details: 10 µM unless noted
LOX IMVI melanoma = details: 10 µM unless noted
SK-MEL-28 melanoma = details: 10 µM unless noted
SK-MEL-2 melanoma = details: 10 µM unless noted
EKVX NSCLC = details: 10 µM unless noted
SN12C renal = details: 10 µM unless noted
UO-31 renal = details: 10 µM unless noted
TK-10 renal = details: 10 µM unless noted
ACHN renal = details: 10 µM unless noted
CAKI-1 renal = details: 10 µM unless noted
A498 renal = details: 10 µM unless noted
CCRF-CEM leukemia = details: 10 µM unless noted
SNB-75 CNS = details: 10 µM
MOLT-4 leukemia = details: 10 µM unless noted

Structure (SMILES)	growth (HCT-15 colon)	growth (HT29 colon)	growth (SNB-19 CNS)	growth (U251 CNS)	growth (PC-3 prostate)	growth (SK-MEL-5 melanoma)	growth (UACC-62 melanoma)	growth (LOX IMVI melanoma)	growth (SK-MEL-28 melanoma)	growth (SK-MEL-2 melanoma)	growth (EKVX NSCLC)	growth (SN12C renal)	growth (UO-31 renal)	growth (TK-10 renal)	growth (ACHN renal)	growth (CAKI-1 renal)	growth (A498 renal)	growth (CCRF-CEM leukemia)	growth (SNB-75 CNS)	growth (MOLT-4 leukemia)
CCNc1nc(S(=O)(=O)CC)nc2ccccc12	92.3%	95.5%	103%	101%	96.8%	90.8%	90.8%	101%	108%	94.6%	95%	101%	82.4%	112%	86.1%	72.8%	113%	86.6%	–	–
O=C(/C=C\c1cccc([N+](=O)[O-])c1)/C=C/c1cccc([N+](=O)[O-])c1	73.5%	9.81% (active)	94.5%	22.6%	82.1%	100%	78.1%	-89.7% (active)	102%	-38.1% (active)	107%	98.1%	71.1%	89.9%	89.6%	94.2%	90.4%	74.4%	94.3%	94.3%
Cc1nc2c3c(ncn2n1)Oc1c(c(=O)[nH]c2ccccc12)C3c1ccc(Cl)cc1 (centres undefined)	99.6%	102%	92%	94.1%	83.4%	94.8%	90.6%	91.1%	110%	101%	86.6%	97%	64.5%	105%	96.1%	83.8%	95.4%	96.5%	–	–
CCCCCCCCC(C)OC(=O)c1nn(C(C)=O)c2ccccc12 (centres undefined)	101%	103%	107%	94.7%	95.7%	97.7%	92.3%	103%	116%	97.7%	92.2%	102%	83.1%	93.2%	107%	91.1%	109%	100%	–	109%
COc1ccc(/C=N\NC(=O)CN2CCN(c3cc4c(cc3F)c(=O)c(C(=O)N/N=C/c3ccc(OC)c(OC)c3)cn4C3CC3)CC2)cc1OC	98%	6.97% (active)	-0.836% (active)	-16% (active)	13.3%	41.9%	-52.1% (active)	-77.7% (active)	-34.1% (active)	-24.8% (active)	55%	-8.5% (active)	85%	65.1%	102%	88.2%	89.1%	9.85% (active)	–	–
Clc1ccc2c(NC3CCC(NC4CCCCC4)CC3)ccnc2c1 (centres undefined)	29.6%	7.7% (active)	81.9%	35.8%	59.2%	18.6%	-31.3% (active)	–	-10.5% (active)	55.2%	68.1%	74.1%	56.2%	48.8%	58.2%	47.9%	62.5%	70.2%	79.6%	56.9%
CCN1CCN(c2nc(NNC(=O)c3ccccc3)nc(N3CCN(C(c4ccccc4)c4ccccc4)CC3)n2)CC1	25.7%	1.28% (active)	72.5%	49.4%	48.5%	-92.4% (active)	80%	-44.6% (active)	82.9%	78.4%	66.6%	70.8%	30.8%	95.1%	81.1%	42.7%	–	–	–	–
COC1=C(OC)C(=O)C(CCCCCCCCCC[P+](c2ccccc2)(c2ccccc2)c2ccccc2)=C(C)C1=O	-3.39% (active)	-10.6% (active)	-53.1% (active)	-27.2% (active)	-12.7% (active)	-100% (active)	-93% (active)	-89.6% (active)	-86.1% (active)	-42.7% (active)	-6.16% (active)	-74.8% (active)	-18.2% (active)	-56.7% (active)	-25.9% (active)	-40.6% (active)	-44.1% (active)	-6.4% (active)	-44.5% (active)	-33.8% (active)
O=c1[nH]c(Nc2ccc(S(=O)(=O)O)cc2)nc2nc(Nc3ccc(NC(=S)Nc4ccccc4)cc3)nc(-c3ccc(O)cc3O)c12	105%	125%	91.1%	101%	108%	114%	91.5%	96.2%	112%	101%	110%	98.5%	73.9%	156%	100%	134%	111%	94.5%	96.3%	91.4%
CC(C)CSc1nc(NN)c(C#N)c(-c2ccc(F)cc2)n1	46.9%	103%	60.8%	60.2%	56.7%	50.3%	56%	54.4%	85%	67.9%	89.4%	79.9%	55.8%	92.1%	60.6%	67.9%	68.2%	61.6%	–	–
c1ccc(-c2cn(-c3ccccc3)c(-c3ccccc3)n2)cc1	60.9%	70.5%	85.6%	56.4%	59.5%	108%	76.9%	69.3%	98.9%	81.7%	89.1%	97.7%	41.4%	81.8%	91.1%	98.4%	94.5%	-25.8% (active)	81.3%	-13.3% (active)
O=C(Nc1ccc(NCCN2CCOCC2)nc1)c1ccc([N+](=O)[O-])cc1	105%	101%	106%	102%	98.5%	98.7%	94.6%	102%	115%	108%	87.2%	107%	96.2%	114%	109%	99%	92.5%	101%	–	–
CCCN=C1NC(=O)/C(=C/c2nc(-c3ccc(OC)cc3)n3ccccc23)S1	84.8%	99.3%	80.8%	52.9%	85.9%	64.9%	93.1%	52.7%	111%	95.2%	115%	83.8%	91.8%	91.1%	62.7%	123%	103%	84.9%	96.5%	76.5%
C/C(=N/NC(=S)Nc1ccccc1)c1nc2ccc(Cl)cc2[nH]1	0.555% (active)	-88.5% (active)	-33.7% (active)	-44.2% (active)	-47.7% (active)	-97.3% (active)	-72.6% (active)	-75.8% (active)	-96.6% (active)	-93.6% (active)	-23.6% (active)	-37.4% (active)	-35.5% (active)	-39.1% (active)	7.65% (active)	9.36% (active)	-81.4% (active)	–	-75.5% (active)	-16.7% (active)
O=[N+]([O-])c1cccc(-c2nc3sccn3c2-c2ccnc(NCCCNS(=O)(=O)c3ccc(Cl)cc3)n2)c1	35.2%	56.4%	83.5%	87.8%	28.1%	-17.2% (active)	7.02% (active)	35.4%	66%	45.3%	50.9%	53.8%	22.2%	117%	47.8%	43.8%	68%	16.7%	–	13.7%
Cc1c(C(N)=O)sc2c1c(=O)n(Cc1ccccc1)c1nnc(Nc3ccccc3)n21	96.1%	94.3%	101%	97.2%	96.9%	105%	92.5%	93.5%	109%	103%	94.1%	99.2%	67.9%	113%	96.4%	82%	110%	–	–	–
O=c1[nH]c(NCc2ccccc2)nc2nc(Nc3ccc(NC(=S)Nc4ccccc4)cc3)nc(-c3ccc(O)cc3O)c12	105%	125%	91.9%	87.8%	109%	113%	83%	101%	91.5%	97.5%	63.2%	97.4%	78.5%	134%	103%	77.3%	101%	86.4%	91.7%	77.4%
